Compound activity as filed in PubChem BioAssay.
Hits are enriched below; roughly 3.4% of the tested compounds scored in any of these assays.
TEAD-YAP block: TEAD-YAP interaction inhibition; hit rate 1.4% among 640,000; inhibition, % at 9.12 µM; HEK-TIYL cells, TEAD-Gal4/YAP UAS-luciferase luminescence; in the data active means inhibition above about 32%;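 further: 0% = median of test compound wells and 100% = reference inhibitor wells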
FBW7 activator: activators of human E3 ligase FBW7; normalized activity (activation), % at 26.1 µM; AID 1259310; hit rate 0.13% among 650,000; Q969H0; AlphaScreen FBW7–phospho-cyclin E peptide binding, activator screen; in the data active means normalized activity above about 1.9%;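 further: purified mutant Fbw7 with reduced substrate affinity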
Target sequence (Q969H0 whole entry, looked up): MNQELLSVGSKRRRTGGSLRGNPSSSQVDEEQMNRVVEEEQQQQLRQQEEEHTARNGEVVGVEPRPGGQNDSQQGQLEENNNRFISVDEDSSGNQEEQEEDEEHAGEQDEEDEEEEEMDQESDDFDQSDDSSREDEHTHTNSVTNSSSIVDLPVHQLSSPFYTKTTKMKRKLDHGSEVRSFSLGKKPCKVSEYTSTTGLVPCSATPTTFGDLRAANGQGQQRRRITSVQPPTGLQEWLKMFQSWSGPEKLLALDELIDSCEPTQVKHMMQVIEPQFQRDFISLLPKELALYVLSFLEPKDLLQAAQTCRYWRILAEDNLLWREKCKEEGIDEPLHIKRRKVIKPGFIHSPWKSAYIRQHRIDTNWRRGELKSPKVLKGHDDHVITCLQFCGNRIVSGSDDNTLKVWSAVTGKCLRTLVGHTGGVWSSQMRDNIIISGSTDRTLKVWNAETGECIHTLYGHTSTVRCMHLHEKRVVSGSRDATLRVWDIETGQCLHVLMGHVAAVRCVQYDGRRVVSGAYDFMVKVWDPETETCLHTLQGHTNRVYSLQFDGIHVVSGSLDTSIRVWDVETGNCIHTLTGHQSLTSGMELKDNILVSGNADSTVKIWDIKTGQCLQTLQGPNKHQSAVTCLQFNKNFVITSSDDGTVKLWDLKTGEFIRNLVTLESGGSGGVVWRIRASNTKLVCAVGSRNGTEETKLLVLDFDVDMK
GPR151 ag: activators of human GPR151. Q8TDV0. PathHunter beta-arrestin GPR151 cells, luminescence. activation, % at 11.2 µM. hit rate 1% among 650,000; in the data active means activation above about 4.9%;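 further: 0% = median of compound wells and 100% = cells with positive control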
MITF inh: human MITF inhibition, primary screen | O75030 | AlphaScreen MITF homodimerization, bead proximity signal | inhibition, % at 2.6 µM | hit rate 0.91% among 650,000; in the data active means inhibition above about 50%;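 further: 0% = vehicle wells with protein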
An asterisk follows results filed as active.

SMILES	TEAD-YAP block	FBW7 activator	GPR151 ag	MITF inh
COCC(C)NC(=O)NC1CC(=O)N(c2ccc(F)cc2)C1 (stereo not drawn)	-11	0	0	2
Cc1cc(NC(=O)C(C)(C)C)ccc1Br	0	0	2	-7
CSc1ccc(CN2CCN(S(C)(=O)=O)CC2)cc1	47*	0	-1	-5
CCOC(=O)CN(C(=O)CCl)c1ccc(F)cc1	77*	0	0	-5
Cc1ccc(C(=O)c2cc([N+](=O)[O-])ccc2N2CCOCC2)cc1C	42*	0	0	0
O=c1c2cc(O)c(O)cc2oc2cc(O)c(C3OC(CO)C(O)C(O)C3O)c(O)c12 (stereo not drawn)	-12	0	1	59*
O=C(Nc1cc2ccccc2oc1=O)c1ccccc1	54*	0	-8	14
CC(C)Oc1ccc(C(=O)Nc2nccs2)cc1	52*	0	-5	13
Cc1ccn2cc(-c3ccccc3)nc2c1	77*	1	-8	0
CC(=O)c1cccc(NC(=O)c2oc3ccc4c(c3c2C)C(=O)CC(C)(C)O4)c1	52*	0	0	1
COc1ccc(OC)c(CN2CCN(CC3CC4C=CC3C4)CC2)c1 (stereo not drawn)	-6	0	0	35
O=C(Nc1cccc(O)c1)c1cc(-c2ccco2)nc2ccccc12	4	0	0	36
Cn1c(=O)c(=O)n(C)c2cc(S(=O)(=O)NCCN3CCCCCC3)ccc21	-6	0	0	15
c1cncc(CNc2nc(NCc3nc4ccccc4[nH]3)c3ncn(-c4ccsc4)c3n2)c1	86*	0	1	-8
COc1ccc(CCn2cnc3sc4c(c3c2=N)CCCC4)cc1OC	39*	0	1	-6
CC(C)NC(=S)N/N=C/c1cccc(O)c1O	-15	-1	-1	90*
CCN(c1cccc(C)c1)S(=O)(=O)c1ccc2c(c1)oc(=O)n2C	44*	0	0	4
CC(=O)Nc1cccc(-c2cnc(NCc3cccc(Cl)c3)c3nccn23)c1	69*	-1	0	-9
CCN1CCN(c2ccc([N+](=O)[O-])cc2S(=O)(=O)Nc2ccc(Cl)cc2)CC1	-5	0	-1	18
CN(C)N1C(N)=C(C#N)C(c2ccccc2Cl)C2=C1CC(C)(C)CC2=O (stereo not drawn)	-18	0	-1	14
COc1ccc(C(=O)N=c2sc3cc(F)ccc3n2C)c(OC)c1	55*	0	-1	-1
Cc1cc(=O)[nH]c(SCC(=O)N2CCc3ccccc32)n1	6	0	-1	-15
COc1ccc(/C=C/C(=O)Nc2scc(-c3ccc(Br)cc3)c2C(=O)O)cc1	62*	0	-1	-4
CS(=O)(=O)c1ccccc1C(=O)Nc1nc(-c2ccc(C#N)cc2)cs1	34*	0	0	4
Cc1cccc(-n2ncc3c(N(CC(C)C)CC(C)C)ncnc32)c1	-12	0	2	0
SMILES	TEAD-YAP block	FBW7 activator	GPR151 ag	MITF inh
CS(=O)(=O)Nc1ccc(NS(C)(=O)=O)c(C2=C(O)CCCC2=O)c1	-6	0	0	-7
O=C(Cc1ccc(Cl)cc1)Nc1ccc(CN2CCOCC2)cc1	-7	0	-1	-4
CCOc1cc([N+](=O)[O-])cc(/C=N/NC(=O)COc2cccc(C)c2C)c1O	-3	0	0	66*
CN(C(=O)c1cnn2c(C(F)(F)F)cc(-c3ccc(Br)cc3)nc12)C1CCCCC1	1	0	0	9
CCCCCCN1C(=O)C(=O)/C(=C(\O)c2ccc(C)cc2)C1c1ccc2c(c1)OCO2 (stereo not drawn)	0	0	0	4
CN1/C(=C/c2cccc[n+]2C)Sc2ccccc21	70*	0	0	0
Cc1ccnc(NC(=O)COc2cc(C)ccc2C)c1	-49	1	4	0
NC(=O)c1ccsc1NC(=O)CSc1nnc(-c2ccccc2)n1-c1ccccc1	45*	0	0	2
CC(C)(C)C1(C)OC(=O)C(=Cc2ccc(Br)o2)C(=O)O1 (stereo not drawn)	-11	0	0	69*
O=C(CCc1nc2ccccc2[nH]1)Nc1ccc2ccccc2c1	2	0	-1	6
O=C(Nc1cccc([N+](=O)[O-])c1)c1cc2ccccc2cc1O	34*	0	-1	-1
CN(Cc1ccccc1)C(=O)COC(=O)/C=C/c1ccco1	-5	0	-1	11
NNC(=O)CNC(=O)CNC(=O)c1ccccc1	-3	0	0	-1
CC1(C)O[C@]2(CCC3C4CC[C@H]5CCCC[C@]5(C)C4CC[C@@]32C)CN1C(=O)CSC1=NCCN1 (stereo partly drawn)	33*	0	2	2
CC(CC(=O)O)CC(=O)Nc1ccc([N+](=O)[O-])cc1 (stereo not drawn)	-7	0	0	-8
O=C(N/N=C/c1ccco1)c1cc(O)c(O)c(O)c1	-2	0	-1	87*
Cc1c(OC(=O)C2CC2)ccc2c3c(c(=O)oc12)CCC3	22	0	1	-3
CCCCN1/C(=C/c2ccc3cc(OC)ccc3[n+]2CC)Sc2ccc(OC)cc21	89*	-1	2	18
CC(C)(C)OC(=O)N1CCC(c2nc(-c3nc4ccc(-c5ccncc5)cc4[nH]3)cs2)CC1	94*	0	4	-5
CCOCCCn1c(SCC(=O)NCc2ccco2)nc2ccccc2c1=O	-10	0	0	20
CN(Cc1ccccc1)C(=O)c1cc(-c2ccccc2O)no1	-11	0	-1	7
CN(C)CCN(Cc1ccccc1)Cc1ccccc1O	-1	0	0	-349
CCOC(=O)c1[nH]c2ccccc2c1NC(=O)c1ccc(F)cc1	-1	0	-1	3
Cc1ccc(CNC(=O)CCc2nnc(C3(c4ccc(Cl)cc4)CCC3)o2)s1	-4	0	1	5
CCOc1ccc2[nH]cc(C(=O)NCc3cccnc3)c(=O)c2c1	41*	0	0	6
SMILES	TEAD-YAP block	FBW7 activator	GPR151 ag	MITF inh
c1ccc(CN2CCC(Nc3nc(Nc4ccccc4)nc4c3ncn4C3CCCCC3)CC2)cc1	8	0	0	18
COc1ccc(NC(=O)/C(C#N)=C/c2ccc(-c3ccccc3C(=O)O)o2)cc1	-5	0	-1	-9
CC1=C(C(=O)OCc2ccccc2)C(c2ccc(O)c([N+](=O)[O-])c2)C2=C(CC(c3ccccc3)CC2=O)N1 (stereo not drawn)	44*	0	0	15
Cc1c(C(=O)Nc2ccccc2F)sc2ncnc(N3CCN(c4ccccc4)CC3)c12	-13	1.9*	0	17
O=C(Nc1cc(=O)[nH]c(=O)[nH]1)c1cccc(Br)c1	44*	1	0	13
CC(C)n1cnc2c(NCc3nc4ccccc4[nH]3)nc(Nc3cnccn3)nc21	78*	0	0	4
CCCn1nnnc1SCC(=O)NNC(=O)c1ccco1	1	0	0	-7
O=C(O)c1ccc(S(=O)(=O)c2ccc(C(=O)O)cc2)cc1	-7	0	-1	-1
CCCOC(=O)C1=C(C)NC(=O)NC1c1cc(Cl)c(O)c(OC)c1 (stereo not drawn)	-15	0	-1	2
COc1cccc(C(=O)Nc2ccc(Oc3ccc4c(c3)C(=O)NC4=O)cc2)c1	51*	0	-1	7
